# Results: ChEMBL document CHEMBL3988442, “University of Dundee, Small-Polar-MMV Screening Library” (2021)
# In all, about 69,000 compounds went through this assay and about 1,000 (1.4%) showed an effect of 50% or more. Many of the other results were omitted from the sample, so strong results are more common in it than they were.
# Tested on: Leishmania donovani
# Assay: Leishmania intramacrophage assay
# Format: functional, organism-based
# Set-up: scale not given: in the data most compounds retested in dose-response had high values
compound,measurement,setting,value
Cc1cc(C)c2ncc(C#N)c(NC3CCN(CC(N)=O)CC3)c2c1,Percent Effect,"30.3 µM, […]",5.1%
Cc1ccccc1CC1(CO)CCCN(c2ncccc2C#N)C1 (stereo not given),Percent Effect,"30 µM, 30.03 µM",15.87%
CCS(=O)(=O)N1CCCC2(CCCN2Cc2cccc(F)c2)C1.O=C(O)C(F)(F)F (stereo not given),Percent Effect,"30.3 µM, […]",12.48%
CNc1nc(C(=O)N2C[C@H]3CC[C@@H]2CN(C2CCOCC2)C3)cs1,Percent Effect,"30.3 µM, […]",4.94%
Cc1nn(C)cc1-c1cc(C(F)(F)F)nc(NC2CCN(C)CC2)n1,Percent Effect,"30.3 µM, […]",7.809%
O=C(c1cc(-c2cn[nH]c2)nc2cc(F)ccc12)N1CCS(=O)(=O)CC1,Percent Effect,"30.3 µM, […]",4.667%
CCc1nc(N)sc1C(=O)N1CCCC(COc2cccc(C)c2)C1 (stereo not given),Percent Effect,"30.3 µM, […]",-12.25%
c1ccc(OCCNCc2cccs2)nc1,Percent Effect,"30.3 µM, […]",46.82%
CCn1c(N)nc2cc(C(=O)NCCc3ccccc3F)cnc21,Percent Effect,"30.3 µM, […]",-34.47%
CCCOCCn1ncc(N2CCc3ccccc3C2)cc1=O,Percent Effect,"30.3 µM, […]",-24.62%
c1ccc(Oc2ccc(OC34CCCN(CC3)C4)cc2)cc1 (stereo not given),Percent Effect,"30.3 µM, […]",89.06%
Cc1nn(C)c(C)c1-c1c(-c2ccccc2)ncn1[C@H](CO)C(=O)O,Percent Effect,"30.3 µM, […]",46.15%
CC(CN1CCCC1=O)NC(=O)Nc1cccnc1-n1cccn1 (stereo not given),Percent Effect,"30.3 µM, […]",-2.319%
Cc1ccc(S(=O)(=O)N2CCN(CCCO)CC2)s1,Percent Effect,"30.3 µM, […]",55.51%
Cc1nc(CN2CCc3ncnc(-c4ccsc4)c3CC2)cs1.O=C(O)C(F)(F)F,Percent Effect,"30.3 µM, […]",54.86%
Fc1cccc(-c2cccc(N3CCC(NC4CCCOC4)CC3)c2)c1 (stereo not given),Percent Effect,"30.3 µM, […]",98.85%
COc1cccc(Nc2nc(C3CCNCC3)c3ccccn23)c1.Cl,Percent Effect,"30.3 µM, […]",-2.973%
COc1ccccc1C1(CNc2snc(Cl)c2C#N)CCOCC1,Percent Effect,"30.3 µM, […]",-16.98%
CN(Cc1cccc(OC(F)(F)F)c1)Cc1cnn(C)c1,Percent Effect,"30.3 µM, […]",10.05%
Cc1nc2c(c(NCCc3nc4c(s3)CCCC4)n1)CCNCC2,Percent Effect,"30.3 µM, […]",49.04%
CC1CCc2n[nH]c(C(=O)NCCCc3ccccn3)c2C1 (stereo not given),Percent Effect,"30.3 µM, […]",-2.29%
N[C@@H]1CCCN(C(=O)Cc2c[nH]c3ccccc23)[C@H]1c1ccccc1F,Percent Effect,"30.3 µM, […]",38.86%
Cc1ccnc(N2CCC(NCCOc3ccccc3)CC2)n1,Percent Effect,"30.3 µM, […]",18.71%
CC1(C)CN(C(CNS(N)(=O)=O)c2ccc(Cl)cc2)CCO1 (stereo not given),Percent Effect,"30.3 µM, […]",-5.286%
O=C(c1ccc(F)c(F)c1)N1CCC[C@]2(C[C@@H](OCC3CC3)CO2)C1,Percent Effect,"30.3 µM, […]",53.63%
CNC(=O)N1CC[C@H]2N(C)CC[C@@]2(C(=O)Nc2ccccc2)CC1,Percent Effect,"30 µM, 30.03 µM",11.56%
Cc1ncc(CN(C)C2CCCN(CCc3ccccc3)C2)n1C (stereo not given),Percent Effect,"30.3 µM, […]",22.06%
CCS(=O)(=O)CCNC1CCN(c2nc3ccc(Cl)cc3s2)CC1,Percent Effect,"30.3 µM, […]",66.16%
CC(C)CNc1nc2c(cc1C(=O)NCC1CC1)CCNCC2,Percent Effect,"30.3 µM, […]",79%
CC(C)c1nc(C(=O)N2C[C@H]3CC[C@@H]2CN(C2CCOCC2)C3)cs1,Percent Effect,"30.3 µM, […]",12.76%
NCCc1nc(N(Cc2nccs2)C2CC2)c2ccccc2n1,Percent Effect,"30.3 µM, […]",-16.71%
CCS(=O)(=O)CC(=O)N1CCCC(c2noc(C(C)C)n2)C1 (stereo not given),Percent Effect,"30.3 µM, […]",10.94%
CCOCCN1CCN(CC(O)c2ccc(C)c(C)c2)CC1 (stereo not given),Percent Effect,"30.3 µM, […]",32.27%
Cc1nn(C)c(C)c1C1CCCN1C(=O)c1ccc2nnc(C)n2c1 (stereo not given),Percent Effect,30 µM,22.91%
CCC(CO)N(Cc1ccco1)C(=O)c1cccc(C)c1O (stereo not given),Percent Effect,"30.3 µM, […]",10.11%
CCC(CO)N(Cc1ccco1)C(=O)c1ccccc1NC (stereo not given),Percent Effect,"30.3 µM, […]",33.8%
CCC(CO)N(Cc1ccco1)C(=O)c1ccccc1SC (stereo not given),Percent Effect,"30.3 µM, […]",54.97%
FC(F)CN1CCC(NCCc2ccc(-n3cccn3)cc2)CC1,Percent Effect,"30.3 µM, […]",23.28%
CC(CNC1CCN(c2ccccn2)CC1)Oc1ccc(F)cc1 (stereo not given),Percent Effect,"30.3 µM, […]",19.84%
CC(C)COCCNC1CCN(c2ccccn2)CC1,Percent Effect,"30.3 µM, […]",16.23%
COc1ccc(C(C)CCNC2CCN(c3ccccn3)CC2)cc1 (stereo not given),Percent Effect,"30.3 µM, […]",60.53%
c1cnn(-c2ccc(CCNC3CCN(C4CC4)C3)cc2)c1 (stereo not given),Percent Effect,"30.3 µM, […]",-4.355%
c1ccc(N2CCC(NCCc3ccc(-n4cccn4)cc3)CC2)nc1,Percent Effect,"30.3 µM, […]",62.72%
O=C(O)C(F)(F)F.O=C(c1n[nH]c2c1CCN(Cc1nccs1)C2)N1CCCC1,Percent Effect,"30 µM, 30.03 µM",10.02%
COc1cccc(-n2cc(CN(C)Cc3ccnc(C(C)C)n3)cn2)c1,Percent Effect,"30.3 µM, […]",11.44%
CCOCC1CN(C(=O)Cc2ccccn2)Cc2cn(C)nc21 (stereo not given),Percent Effect,"30.3 µM, […]",5.026%
O=C(c1ccco1)N1CCOCC2(C1)CN(c1ccoc1)C(=O)CO2 (stereo not given),Percent Effect,"30.3 µM, […]",15.48%
CCn1cnnc1CCNC(=O)C1COc2ccc(OC)cc2C1 (stereo not given),Percent Effect,"30.3 µM, […]",15.43%
COc1nn(C)c2c1CCCN(C(=O)c1cccc(C)n1)C2.O=C(O)C(F)(F)F,Percent Effect,"30.3 µM, […]",4.327%
COc1nn(C)c2c1CCCN(C(=O)c1ccc3ccccc3n1)C2.O=C(O)C(F)(F)F,Percent Effect,"30.3 µM, […]",-11.56%
COc1nn(C)c2c1CCCN(C(=O)c1cccc3cccnc13)C2.O=C(O)C(F)(F)F,Percent Effect,"30.3 µM, […]",75.35%
Cc1nc(=O)c2ccccc2n1C1=CCN(CC(=O)NC(C)C)CC1,Percent Effect,"30.3 µM, […]",64.5%
COCCNC(=O)CN1CC=C(n2c(C)nc(=O)c3ccccc32)CC1,Percent Effect,"30.3 µM, […]",40.79%
Cc1nc2ccccc2c(=O)n1CCC(=O)N1CCCC1,Percent Effect,30 µM,19.05%
Cc1nc(=O)c2ccccc2n1C1=CCN(CC(=O)N2CCCC2)CC1,Percent Effect,"30.3 µM, […]",66.01%
Cc1nnc2n1CCN(CC(=O)NC(C)c1cccc3ccccc13)C2 (stereo not given),Percent Effect,"30.3 µM, […]",-27.74%
Cc1nc2ccccc2c(=O)n1CCC(=O)N1CCCCCC1,Percent Effect,30 µM,21.32%
CSCCNC(=O)c1ccc(OC2CCN(CC(C)(C)C)CC2)c(Cl)c1,Percent Effect,"30 µM, 30.03 µM",17.7%
COCc1n[nH]c2c1CN(Cc1ccccn1)C2.O=C(O)C(F)(F)F,Percent Effect,"30.3 µM, […]",2.635%
Cc1nc(CN2CC[C@H]3[C@@H]2CCC(=O)N3c2cnn(C)c2)cs1.O=C(O)C(F)(F)F,Percent Effect,"30.3 µM, […]",2.736%
CC(C)(C)C(=O)N1CCN(C(=O)Nc2cnn(CC(F)F)c2)CC1,Percent Effect,"30.3 µM, […]",4.989%
O=C(c1cccnc1)N1CCCC(c2ncncc2-c2ccncc2)C1 (stereo not given),Percent Effect,"30.3 µM, […]",1.341%
CCO[C@@H]1CCN(C(=O)c2cnc(C)cn2)[C@@H]1Cc1cnn(C)c1,Percent Effect,"30.3 µM, […]",53.66%
COCCO[C@H]1CCN(C(=O)c2cnccn2)[C@H]1Cc1ccncc1,Percent Effect,"30.3 µM, […]",54.37%
COCCO[C@H]1CCN(C(=O)c2ccc[nH]2)[C@H]1Cc1ccncc1,Percent Effect,"30 µM, 30.03 µM",17.48%
CCO[C@@H]1CCN(C(=O)c2cscn2)[C@@H]1Cc1cnn(C)c1,Percent Effect,"30 µM, 30.03 µM",-2.934%
CCO[C@@H]1CCN(C(=O)N(C)C)[C@@H]1Cc1cnn(C)c1,Percent Effect,"30.3 µM, […]",27.5%
COCCO[C@H]1CCN(C(=O)c2ccsc2)[C@H]1Cc1ccncc1,Percent Effect,"30.3 µM, […]",26.31%
CN(C)S(=O)(=O)N1CC[C@]2(C[C@@H](Oc3cccnc3)CO2)C1.O=C(O)C(F)(F)F,Percent Effect,"30.3 µM, […]",7.751%
Cc1ccc(N2CCCc3sc(C(=O)NCc4ccc(C)o4)nc32)nn1,Percent Effect,"30.3 µM, […]",18.34%
C=C(C)CNCC1(O)CCCN(Cc2ccc(F)c(F)c2)C1=O (stereo not given),Percent Effect,"30.3 µM, […]",36.85%
O=C1OCCN1CCNCC1(O)CCCN(CCC2CCCCC2)C1=O (stereo not given),Percent Effect,"30.3 µM, […]",27.13%
O=C1N(CCC2CCCCC2)CCCC1(O)CNCCc1ccccc1 (stereo not given),Percent Effect,"30.3 µM, […]",74.42%
O=C1N(CCCc2ccccc2)CCCC1(O)CNCC1CCCCC1 (stereo not given),Percent Effect,"30.3 µM, […]",36.42%
O=C1NCCN1CCNCC1(O)CCCN(CCC2CCCCC2)C1=O (stereo not given),Percent Effect,"30.3 µM, […]",17.71%
O=C1N(CCCc2ccccc2)CCCC1(O)CNCc1ccccc1 (stereo not given),Percent Effect,"30 µM, 30.03 µM",54.86%
O=C1N(Cc2ccc(F)c(F)c2)CCCC1(O)CNCC1CCCCC1 (stereo not given),Percent Effect,"30.3 µM, […]",62.26%
COCCNCC1(O)CCCN(Cc2ccc(F)c(F)c2)C1=O (stereo not given),Percent Effect,"30.3 µM, […]",36.88%
O=C1N(CCc2ccccc2)CCCC1(O)CNCc1ccc(F)cc1 (stereo not given),Percent Effect,"30.3 µM, […]",14.91%
Cc1nsc(N2CCc3sccc3C2)n1,Percent Effect,"30.3 µM, […]",14.81%
Cc1cnn(CCCNC(=O)N2CCCCC(N3CCCC3)C2)c1 (stereo not given),Percent Effect,"30 µM, 30.03 µM",26.48%
Clc1cccc(OCCCN2CCOC(Cn3cncn3)C2)c1 (stereo not given),Percent Effect,30 µM,18.78%
CCCn1cc(CN2CCCC2c2nccc(CN(C)C)n2)cn1 (stereo not given),Percent Effect,"30.3 µM, […]",-4.658%
O=C(c1cc(C2CCCCN2C(=O)C2CCC2)n[nH]1)N1CCOCC1 (stereo not given),Percent Effect,"30.3 µM, […]",-8.909%
NC(=O)c1ccc(NC(=O)c2ccncc2F)cn1,Percent Effect,"30.3 µM, […]",52.29%
NC(=O)c1ccc(NC(=O)c2ccncc2Cl)cn1,Percent Effect,"30.3 µM, […]",4.641%
CCc1cnccc1C(=O)Nc1ccc(C(N)=O)nc1,Percent Effect,"30.3 µM, […]",-9.48%
COCC(=O)N1CCCCC1c1nc(C)c2c(n1)N(C1CC1)C(=O)CC2 (stereo not given),Percent Effect,"30.3 µM, […]",6.342%
c1csc(-c2cc(CN3CCN(c4nccs4)CC3)no2)c1,Percent Effect,"30.3 µM, […]",21.99%
Cc1cc(=O)[nH]cc1C(=O)N1CCN(C)c2ccccc2C1,Percent Effect,"30.3 µM, […]",57.95%
Cc1cc(=O)[nH]cc1C(=O)N1Cc2ccccc2N(C)CC1C (stereo not given),Percent Effect,"30.3 µM, […]",-24.09%
Cc1cc(=O)c(C(=O)N2CCN(C)c3ccccc3C2)c[nH]1,Percent Effect,"30.3 µM, […]",-29.42%
COCc1nnc(NC(=O)CN2C(=O)c3ccccc3NC2C(C)C)s1 (stereo not given),Percent Effect,"30.3 µM, […]",33.02%
NC(=O)CCCNC(=O)Cc1cccc(I)c1,Percent Effect,"30.3 µM, […]",7.14%
O=C(NC1CC1)NC(c1ccc(F)cc1)C1CC1 (stereo not given),Percent Effect,"30.3 µM, […]",4.479%
N#Cc1cccc(N2CCCC3(CN(C(=O)c4ccc[nH]4)CCO3)C2)c1 (stereo not given),Percent Effect,"30.3 µM, […]",1.97%
CCC1=N[C@@]2(CC[C@@H]3CN(Cc4ccccc4C)C[C@@H]32)C(=O)N1C.O=C(O)C(F)(F)F,Percent Effect,"30.3 µM, […]",57.66%
CCC1=N[C@@]2(CC[C@@H]3CN(Cc4ccccc4C)C[C@@H]32)C(=O)N1.O=C(O)C(F)(F)F,Percent Effect,"30.3 µM, […]",9.963%
CCC1=N[C@@]2(CC[C@@H]3CN(Cc4ccc(C)cc4)C[C@@H]32)C(=O)N1C.O=C(O)C(F)(F)F,Percent Effect,"30.3 µM, […]",15.86%
CCc1ccc(C2COCCN2C(=O)Nc2ccc(C(N)=O)c(Cl)c2)o1 (stereo not given),Percent Effect,"30.3 µM, […]",-7.006%
